Bioassay records from PubChem.
Apoferritin bind – binds horse apoferritin like a general anesthetic. Potency, µM (top dose mostly 77.5 µM), inactives show at the top dose activity change, negative = displacement, usual class: inhibitors. P02791. apoferritin/1-aminoanthracene competitive binding, fluorescence. actives 0.074% (n = 350,000). AID 485281; further: potency means the concentration at half of the fitted maximal effect; on the % scale 0 is the no-effect control and ±100 the full control effect; nearly all actives have a fitted effect of over 20% in size
Target sequence (P02791 2-175 limits assumed): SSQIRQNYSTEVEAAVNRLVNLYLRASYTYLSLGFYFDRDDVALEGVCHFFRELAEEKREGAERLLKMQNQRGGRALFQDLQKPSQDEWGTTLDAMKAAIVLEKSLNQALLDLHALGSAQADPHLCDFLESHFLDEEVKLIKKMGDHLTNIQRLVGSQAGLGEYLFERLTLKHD
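Horse-spleen apoferritin (10 uM) in 50% saturated 1-aminoanthracene in PBS was incubated 10 min at room temperature with compound. Fluorescence (ex 380, em 535 nm) was normalized to free and bound 1-AMA, with concentration-response fitted by a four-parameter Hill equation.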
N370S GC mod – N370S glucocerebrosidase modulation, Gaucher chaperone candidate; N370S GC spleen homogenate, 4MU-glucoside fluorescence; Potency, µM (titrated, usually from 59.4 µM), without a hit: top-dose activity change, negative = inhibition, actives largely listed as inhibitors; actives 0.092% (n = 330,000);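 further: potency means the concentration at half of the fitted maximal effect; 0% = full enzyme activity and -100% = no enzyme basal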
CBFb-RUNX1 inh – CBF-beta/RUNX1 interaction disruption. Q01196+Q13951. AlphaScreen CBFb-His/RUNX1-biotin binding, biochemical. Potency, µM (titrated, usually from 59.8 µM), without a hit: at the highest dose activity, negative = inhibition, most hits filed as inhibitors. 230,000 tested, under 10 active. AID 1477; further: % of control where 0% means no effect
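Interaction loss through any mechanism counts as activity. Pre-formed complex of His-CBF-beta and biotin-RUNX1 (30 nM apiece) is incubated with compound 15 min, then with 50 ng nickel and 50 ng streptavidin beads for 90 min before AlphaScreen detection.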
GRP78 ERSR act – ER stress response induction in glioma; U87-MG GRP78 promoter luciferase reporter, 16 h; Potency, µM, inactives show at the highest dose activation, actives largely listed as activators; actives 0.02% (n = 420,000); AID 602332; further: potency means the concentration at half of the fitted maximal effect; series mostly up to about 76 µM; % of control where 0% means no effect; nearly all actives have a fitted effect of over 35% in size
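ERSR induction read as luciferase luminescence (Bright-Glo, 10 min at room temperature) in stably transfected human U87-MG glioma cells exposed to compounds for 16 h, using GRP78 as sensor.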
ClpP mod – qHTS Assay for Activators of ClpP | purified B. subtilis ClpP, FRET peptide cleavage, 20 min | Potency, µM (series often up to 57.5 µM), inactives show at the top dose activity change, negative = active | actives 1.9% (n = 340,000); active means well fitted falling curve with a large enough effect; inconclusive means small, poorly fitted or top-dose-only effect; inactive means no such curve, though single readings can be large or run the other way; further: potency means the concentration at half of the fitted maximal effect; the source files actives as falling curves though it sought activators and does not explain the sign; nearly all actives have a fitted effect of over 65% in size
Target sequence (P80244 whole entry, looked up): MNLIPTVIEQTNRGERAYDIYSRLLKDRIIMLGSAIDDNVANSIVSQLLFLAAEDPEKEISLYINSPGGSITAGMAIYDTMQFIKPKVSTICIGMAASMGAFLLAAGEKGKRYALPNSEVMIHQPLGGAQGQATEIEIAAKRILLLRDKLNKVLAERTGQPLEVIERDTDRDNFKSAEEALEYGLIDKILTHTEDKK
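Purified B. subtilis ClpP, 10 microg/mL final in Tris/HCl pH8 with KCl, BSA, glycerol and Tween-20, cleaved an Abz/nitrotyrosine-quenched decapeptide. Fluorescence (ex 320, em 430) was read at 0 and 20 min at room temperature. Delta was normalized to 5.8 microM ADEP and DMSO/no-enzyme controls.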
a7 integrin act – integrin-mediated muscular dystrophy alleviation activation. alpha7betagal myoblasts, beta-gal FDG fluorescence, 48 h. Potency, µM (top dose mostly 38.3 µM), for inactives: at the highest dose activation, hits mostly activators. actives 0.064% (n = 350,000);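 further: potency means the concentration at half of the fitted maximal effect; 100% = response of the positive control SU9516; nearly all actives have a fitted effect of over 60% in size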
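Alpha7betagal+/- myoblasts (passage 13) were plated 16-24 hr, then exposed to compounds (1:260 dilution of DMSO stock) for 48 hours at 37C. After MPER lysis, β-galactosidase reporter activity was read as FDG fluorescence (ex 480/em 540) after 30 minutes.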
Starred values were filed as active, the others as inactive; ? = inconclusive; / = not tested or not shown; [ ] = another dose, or the depositor's remark. Shown is part of a subset that was picked to be rich in hits. Unless noted, the call rests on the fitted dose curve; in most records, active means well fitted curve in the direction sought with a large enough effect; inconclusive means small, poorly fitted or top-dose-only effect, or another doubt; inactive means no such curve, though single readings can be large; an effect the other way counts as inactive or inconclusive.

SMILES	Apoferritin bind	N370S GC mod	CBFb-RUNX1 inh	GRP78 ERSR act	ClpP mod	a7 integrin act
CC(=O)N(c1ccc(Cl)cc1)c1cn(C(C)=O)c2ccccc12	-7%	18µM*	-4%	-3%	/	?
Cc1cc(NC(=O)c2ccc(Cl)cc2Cl)no1	-21%	4%	/	-4%	-1%	1.4µM*
Cc1ccc(CNC(=O)c2c[nH]c3ccc(S(=O)(=O)N4CCOCC4)cc3c2=O)cc1	-4%	/	/	-3%	28µM*	/
Cn1cc(C(=O)N2CCN(C(=O)c3ccco3)CC2)c2c3ccccc3n(C)c2c1=O	-9%	1%	-1%	-5%	14µM*	6%
Cc1ccc(CNc2ncnc3sc(C(=O)N4CCC(N5CCCC(O)C5)CC4)c(C)c23)o1 (stereo not drawn)	/	/	/	-3%	/	/
O=[N+]([O-])c1ccc(O/N=[N+](\[O-])N2CCN(c3ccccc3)CC2)c([N+](=O)[O-])c1	/	/	/	-10%	/	/
Cc1ccc(CNC(=O)CCC(=O)Nc2nnc(C3CCCCC3)s2)cc1	1%	2%	-15%	-3%	28µM*	25%
O=C(c1cccs1)n1nc(-c2ccco2)nc1SCc1ccccc1	28µM*	-5%	-2%	0%	?	27%
Nc1nnc(-c2cn(-c3ccccc3)nc2-c2ccccc2)o1	-6%	3%	1%	4%	25µM*	15%
Cc1ccc(O)c(CO)n1	3%	2%	-2%	-2%	/	1%
Cc1ccccc1OCc1nc(-c2ccc(NC(=O)c3ccco3)cc2)no1	-3%	-3%	0%	-6%	28µM*	-32%
N#C/C(=C\c1cc(Br)c(O)c(Br)c1)c1nc2ccccc2c(=O)[nH]1	-3%	/	/	-6%	25µM*	/
COc1ccc(-c2ccc(C3C4C=CCC(C)C4C(=O)N3Cc3ccccc3)c(F)c2)cc1C (stereo not drawn)	0%	-4%	14%	-7%	/	/
COCc1cc(C)nc(N2CCCCC2)c1C#N	0%	-1%	-9%	-2%	22µM*	-21%
Cc1ccc(-c2csc(Nc3ccc(C(=O)O)cc3)[n+]2Cc2ccccc2)cc1	-2%	-5%	3%	-1%	/	8.9µM*
CC(=O)Nc1cc2c3ccccc3ccc2c2ccccc12	/	/	/	4%	32µM*	19%
COCc1ccc(CN2CCOc3ccc(C4=CCCCC4)cc3C2)o1	/	/	/	0%	/	/
Cn1cccc1C(=O)NC(=O)COC(=O)CC12CC3CC(CC(Br)(C3)C1)C2	?	22%	-8%	-4%	28µM*	3%
Cc1c(C(=O)NCCCc2ccncc2)cnn1-c1ncc2c(n1)-c1ccccc1CC2	/	/	/	-1%	/	/
COc1cc2ncnc(NCc3ccccc3C)c2cc1OC	-8%	-6%	10%	-4%	-26%	2%
CCN(CC(=O)NC1CCS(=O)(=O)C1)S(=O)(=O)c1ccc(C)c(C)c1 (stereo not drawn)	8%	9%	-3%	-2%	-1%	8%
COc1ccc(CNC(=O)c2cnn(-c3ncc4c(n3)-c3ccccc3CC4)c2C)cc1OC	/	/	/	5%	/	/
COc1cc2[nH]c(=O)c(C(=O)NCc3ccccc3Cl)c(O)c2cc1OC	-2%	7%	/	-3%	0%	19%
CCN(CC(=O)NC1CCS(=O)(=O)C1)S(=O)(=O)c1ccc2ccccc2c1 (stereo not drawn)	-5%	-5%	3%	-2%	25µM*	-4%
O=[N+]([O-])c1ccc2c(c1)/C(=C/c1ccc(C=S)cc1)C=C2	/	/	/	4%	1%	/
SMILES	Apoferritin bind	N370S GC mod	CBFb-RUNX1 inh	GRP78 ERSR act	ClpP mod	a7 integrin act
CCN(CC)CCNC(=O)c1cnn(-c2nccc(-c3cc4ccccc4o3)n2)c1C	/	/	/	-3%	/	/
N#CC1=C(N)N(c2ccccc2)C(c2cccc([N+](=O)[O-])c2)C1(C#N)C#N (stereo not drawn)	?	-10%	-8%	-6%	1%	-23%
Fc1ccc(F)c(C2=NNC(=Nc3ccccc3F)SC2)c1	-22%	22%	-11%	3%	-5%	-67%
O=C(NNC1=C(C(=O)C(F)(F)F)CCC1)c1ccccc1Cl	-20%	4%	1%	1%	28µM*	-22%
Fc1ccccc1N=C1NN=C(c2ccccc2)CS1	-21%	12%	-22%	2%	10µM*	-63%
Nc1c2c(=O)oc(-c3ccccc3)cc2nn1-c1ccccc1	?	24%	-2%	9%	14µM*	-1%[7.66 µM]
CC1(C)CC(=O)C2=C(C1)c1c(ccc3ccccc13)NC2c1ccco1 (stereo not drawn)	110%	?	-8%	13%	25µM*	-18%
CCCC(=O)N(C)c1ccc(/C=C2\C=Cc3ccccc32)cc1	/	/	/	-2%	-1%	/
O=C(OCCN=C1NS(=O)(=O)c2ccccc21)c1ccncc1	-7%	5%	2%	-5%	-2%	24%
S=C(NCCSCc1ccc(Cl)cc1)Nc1ccccc1	-11%	1%	6%	-5%	0%	8%
O=C(OCCF)N1CCN(/[N+]([O-])=N/Oc2ccc([N+](=O)[O-])cc2[N+](=O)[O-])CC1	/	/	/	-12%	/	/
Cc1ccsc1C1NC(=O)c2ccccc2N1 (stereo not drawn)	-4%	12%	17%	1%	16µM*	-9%
Cc1ccc(-c2cc(-c3ccc(C)o3)nc(N)c2C#N)cc1	4%	-4%	-21%	4%	22µM*	-42%
CCOc1ccc(S(=O)(=O)Nc2ccccc2C(=O)NCC2CCCO2)cc1 (stereo not drawn)	-13%	0%	-2%	2%	28µM*	11%
COCCCNC(=O)c1cn(CC(C)C)c(=O)c2c1c1ccccc1n2C	-11%	3%[12.8 µM]	2%	-1%	32µM*	15%
CC(NC(=O)C1CC1)c1nnc2n1CCN(Cc1cccc(F)c1F)CC2 (stereo not drawn)	/	/	/	0%	/	/
CCOC(=O)c1c(NC(=O)c2ccco2)n(C2CCCCC2)c2nc3ccccc3nc12	71%	25%	1%	-4%	28µM*	-49%
CCOc1ccc(CN2CCNC(=O)C2CC(=O)NCc2cc(C)n(C)n2)cc1 (stereo not drawn)	-10%	-4%	/	-3%	0%	20%
Cc1ccc(Cl)cc1N1CCN(C(=O)c2cnc(N3CCOCC3)c3ccccc23)CC1	76%	/	/	-8%	32µM*	/
COc1ccc(-c2nc3ccc(NC(=O)COC(C)=O)cc3c(=O)n2Cc2ccccc2)cc1COc1ccc(NC(C)=O)cc1	/	/	/	/	107%	/
Clc1ccc(C2=CC(c3ccco3)n3ncnc3N2)cc1 (stereo not drawn)	256%	22%	-2%	0%	32µM*	15%
